Bioassay records as filed in PubChem BioAssay.
An excerpt weighted towards active compounds, which were near 4.8% of everything screened.
SMARCA2 act – SMARCA2 function activation, primary screen. MG213 cells, MMTV-luciferase reporter, dexamethasone, overnight. activation, % at 9.1 µM. 370,000 compounds, 1% hits. AID 652017; in the data active = activation above about 7.8%;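 note: 0% = vehicle wells and 100% = reference activator wells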
DAX1 inh-1 – inhibitors of human orphan nuclear receptor DAX1 (NR0B1) | P51843 | 340,000 compounds, 0.99% hits | inhibition, % at 6.75 µM | AID 504766 | HEK293 Gal4-DAX1 luciferase reporter, luminescence;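 active = inhibition above the mean over all tested compounds plus 3 SD, cut at about 4.2% in these data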;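 note: 0% = DAX1-transfected cells with DMSO and 100% = empty-vector control cells with DMSO; inhibition shows as a rise in luminescence from relieved DAX1 repression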
Target sequence (P51843 207-470 limits assumed): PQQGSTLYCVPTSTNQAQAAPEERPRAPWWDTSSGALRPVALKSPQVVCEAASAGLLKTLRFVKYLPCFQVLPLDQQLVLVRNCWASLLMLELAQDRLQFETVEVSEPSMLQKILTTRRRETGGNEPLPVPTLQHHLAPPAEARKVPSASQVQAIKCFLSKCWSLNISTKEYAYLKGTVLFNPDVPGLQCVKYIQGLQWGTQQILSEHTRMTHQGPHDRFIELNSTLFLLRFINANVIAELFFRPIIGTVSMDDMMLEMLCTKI
ssDAF12 agonist – activators of S. stercoralis DAF-12 nuclear receptor. 370,000 compounds, 1% hits. AID 652126. HEK293 ssDAF-12/GRIP1 lit1-tk-luc reporter, luminescence; % of 3 µM dafachronic acid response. activation, % at 6.8 µM;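 active = activation above the mean over all tested compounds plus 3 SD, cut at about 0.9% in these data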;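 note: 0% = DMSO-only wells and 100% = 3 µM delta7-dafachronic acid wells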
hgDAF-12 ag – agonists of H. glycines DAF-12 nuclear receptor; activation, % at 6.8 µM; HEK293 GAL4-hgDAF12 UAS-luciferase reporter, agonist luminescence; normalized to butyrate control; 370,000 compounds, 1.8% hits;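 active = activation above a cutoff set at the mean of all screened compounds plus 3 SD, cut at about 10% in these data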;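 note: 0% = DMSO wells and 100% = sodium butyrate wells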
DAX1 inh-2 – DAX1 (NR0B1) inhibition, primary screen; HEK293T StAR-luciferase reporter, SF-1/DAX-1 repression relief; 370,000 compounds, 1.1% hits; inhibition, % at 6.8 µM;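 active = inhibition above the mean over all tested compounds plus 3 SD, cut at about 3.6% in these data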;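 note: 0% = DAX-1 cells with DMSO and 100% = cells lacking DAX-1 with DMSO; higher inhibition means more luminescence from relief of DAX-1 repression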
hcDAF12 agonist – activates DAF-12 receptor from parasite H. contortus; HEK293 hcDAF-12 lit1-tk-luc reporter, luminescence; 0% DMSO, 100% Δ7-dafachronic acid; 370,000 compounds, 1.4% hits; activation, % at 6.8 µM;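 active = activation above the mean of all tested compounds plus 3 SD, cut at about 5.5% in these data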;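 note: 100% = response to 3 µM Δ7-dafachronic acid high control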
SMARCA2 act conf – SMARCA2 activation, confirmation screen | MG213 cells, MMTV-luciferase with dexamethasone, luminescence, overnight; MG213 cells expressing E1A, Rb sequestered; DMSO wells 0%, reference activator 100% | 3,500 compounds, 30% hits | shares compounds with SMARCA2 act | activation, % at 9.1 µM | AID 652260;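 active = activation above its plate's cutoff, the mean activation of tested wells plus 3 SD, cut at about 7.9% in these data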
GAL4-VP16 Luc – activates GAL4-VP16 luciferase, flagging SMARCA2 activator hits | 3,500 compounds, 41% hits | HEK293 GAL4-VP16 pG5luc reporter, luciferase luminescence; scaled: DMSO wells 0%, SAHA wells 100% | shares compounds with SMARCA2 act | activation, % at 9.1 µM;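 active = activation above the solvent-only control well mean plus 3 SD, averaged across control plates, cut at about 5.2% in these data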
Numbers without * were called inactive; · = no result shown.

SMILES | SMARCA2 act | DAX1 inh-1 | ssDAF12 agonist | hgDAF-12 ag | DAX1 inh-2 | hcDAF12 agonist | SMARCA2 act conf | GAL4-VP16 Luc
Cc1ccc2c(Cl)cc(Cl)c(O)c2n1 | 10* | -3 | -1 | 0 | -1 | -1 | -16 | 11*
c1ccc(-n2c(SCC3CCCCO3)nnc2-c2cnccn2)cc1 (stereo unspecified) | 1 | 0 | -2 | 1 | 0 | -1 | · | ·
C[C@H]1CN([C@@H](C)CO)C(=O)Cc2cc(NC(=O)Cc3ccccc3)ccc2O[C@H]1CN(C)C(=O)Nc1cccc2ccccc12 | -1 | 2 | -1 | 3 | 0 | 0 | · | ·
CC1(C)CC(=O)C(N=Nc2ccc(Br)cc2)=C(O)C1 | 8.3* | · | -1 | 1 | 0 | 0 | 11* | 4
Cc1ccc(-n2c(SCC(N)=O)nc3c(c2=O)C2(CCCC2)Cc2ccccc2-3)cc1 | 8.0* | -3 | -1 | -1 | 0 | 0 | -2 | -1
Nc1ccc(Nc2nc(-c3cccs3)cs2)cc1 | 6 | 1 | -1 | 4 | 0 | 2 | · | ·
CN1CCc2c(C#N)c(N3CCOCC3)nc(NCC3CCCO3)c2C1 (stereo unspecified) | 12* | · | -1 | -2 | 0 | 0 | -3 | 0
Cc1ccc(NC(=O)c2cnn(-c3ccccc3)c2C)c(C)c1 | 4 | 2 | 0 | 7 | 1 | 2 | · | ·
